Screening results (PubChem BioAssay)
Bim-Mcl-1 = human Bim-Mcl-1 interaction inhibition; Q07820; Bead-based flow cytometry, Bim peptide-Mcl-1 binding; inhibition, % at 10 µM; 190,000 tested, 0.1% active; AID 1009; in the data active = inhibition above about 40%;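 note: 0% = no compound tracer wells and 100% = peptide blocker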
Target sequence (Q07820 whole entry, looked up): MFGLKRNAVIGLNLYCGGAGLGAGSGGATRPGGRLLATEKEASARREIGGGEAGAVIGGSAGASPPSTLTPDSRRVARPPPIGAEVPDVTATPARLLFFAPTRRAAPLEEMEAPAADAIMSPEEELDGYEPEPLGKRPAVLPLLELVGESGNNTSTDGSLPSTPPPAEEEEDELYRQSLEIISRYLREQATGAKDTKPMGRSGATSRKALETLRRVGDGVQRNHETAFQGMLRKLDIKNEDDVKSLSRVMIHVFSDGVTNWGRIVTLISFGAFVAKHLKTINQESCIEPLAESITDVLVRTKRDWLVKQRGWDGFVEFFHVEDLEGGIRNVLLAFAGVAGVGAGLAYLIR
Hck Nef HTS = human Hck-Nef kinase inhibition. inhibition, % at 20 µM. P08631. 220,000 tested, 0.68% active. Recombinant Hck-YEEI plus Nef, Z-Lyte FRET kinase assay;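 active = Hck-Nef kinase inhibition above about 50%, limit read from the data; inactive = inhibition below that limit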;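 note: 0% = DMSO with Hck plus Nef and 100% = Hck alone without Nef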
Mcl1 Noxa PPI = disrupts binding of human Mcl-1 to Noxa peptide. inhibition, % at 21.7 µM. 220,000 tested, 1.5% active. TR-FRET Mcl-1/Noxa peptide binding, 2 h;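 active = compounds that cut the protein-peptide binding signal by more than 50% relative to plate controls in a single-dose test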;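 note: His-tagged Mcl-1 with rhodamine Noxa BH3 peptide and terbium anti-His antibody; 0% = Mcl-1 plus Noxa peptide wells and 100% = peptide-only wells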
eIF4E 4G PPI = blocks eIF4E binding to eIF4G; TR-FRET eIF4E-eIF4GI(517-606) binding, 2 h; inhibition, % at 21.7 µM; 220,000 tested, 0.37% active; AID 782;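 active = inhibition above about 30%, limit read from the data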;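 note: 0% = full FRET control wells and 100% = background wells lacking eIF4GI fragment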
14-3-3 Bad PPI = disrupts binding of bovine 14-3-3 zeta to phospho-Bad peptide; TR-FRET 14-3-3zeta/Dy647-pBad peptide displacement, 1 h; AID 781; 220,000 tested, 0.71% active; inhibition, % at 21.7 µM; P63103;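 active = inhibition above about 70%, limit read from the data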;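 note: 0% = full 14-3-3 plus peptide FRET controls and 100% = background without 14-3-3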
Target sequence (P63103 whole entry, looked up): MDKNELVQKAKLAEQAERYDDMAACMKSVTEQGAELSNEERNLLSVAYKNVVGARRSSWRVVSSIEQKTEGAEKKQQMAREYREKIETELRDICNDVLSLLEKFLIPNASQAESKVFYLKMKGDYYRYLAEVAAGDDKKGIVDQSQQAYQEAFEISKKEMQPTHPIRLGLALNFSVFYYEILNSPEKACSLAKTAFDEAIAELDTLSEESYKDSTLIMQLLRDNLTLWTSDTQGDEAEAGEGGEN
Mcl1 Bid PPI = disrupts binding of human Mcl-1 to Bid peptide; AID 1021; TR-FRET Mcl-1/Bid-Dy647 peptide binding, 1536-well; 220,000 tested, 0.97% active; inhibition, % at 21.7 µM; Q07820;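 active = compounds that cut the binding signal by more than half at the single screening dose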;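 note: His-tagged Mcl-1 with europium anti-His antibody binding Bid BH3 peptide; 0% = Mcl-1 plus peptide wells and 100% = peptide-only wells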
Active calls of the source: *; · = no result shown; + = active, no number; ! = not active in a repeat; [ ] = dose if it differs, or a comment. Hits are enriched below; roughly 3.5% of the tested compounds scored in any of these assays.

SMILES	Bim-Mcl-1	Hck Nef HTS	Mcl1 Noxa PPI	eIF4E 4G PPI	14-3-3 Bad PPI	Mcl1 Bid PPI
O=C(N/N=C/c1ccc(Br)s1)c1ccc([N+](=O)[O-])cc1	-20.0	0.1	48.3	16.3	71.0*	22.2
CCNc1nc(NCc2ccccc2)nc(SCC(N)=O)n1	-1.0	7.0	0.0	-0.4	3.4	-26.4
Nc1ccc(N)c(C(=O)O)c1	·	·	92.4*	93.7*	95.9*	97.6*
CCCCCCc1cc2cc(C(=O)OCC)c(=O)oc2cc1O	·	+	2.7	-0.4	7.5	-5.0
Cc1cc(C(F)F)nn1CC(=O)NC1C(=O)N2C(C(=O)O)=C(CSc3nnnn3C)CSC12 (stereo not drawn)	0.0	38.1	18.2	3.7	9.2	-18.9
O=C(Cc1ccccc1)Nc1ccc(NC(=O)c2cccs2)cc1Cl	1.0	18.0	12.8	1.0	-2.6	-10.8
CCOC(=O)c1cc(-c2nnc(-c3ccc(Cl)cc3)o2)c(C)nc1C	40.0*	3.6	5.9	-0.5	-6.6	-11.2
CCOC(=O)N1CCN(c2c(NCCCN(CC)CC)c(=O)c2=O)CC1	-4.0	-2.2	2.9	-6.3	-4.0	-26.7
COc1ccc(C(=O)NCc2nnc(SCC(=O)N3CCCCC3)o2)cc1OC	0.0	1.4	5.3	-7.4	-18.7	83.2*
COc1ccc(O)c(N)c1	6.0	26.3	89.5*	7.1	6.0	-46.7
Cc1ccc(NC(=O)Cn2cccc2)cc1Cl	0.0	0.9	5.5	-1.1	+	-9.1
COc1ccc(/C(N)=N/OC(=O)CCCN2C(=O)c3ccccc3C2=O)cc1OC	17.0	-3.3	-1.5	1.0	-9.6	-58.1
CCOc1ccccc1CNc1ccc(O)cc1	7.0	31.0	72.3*	2.8	-7.1	-25.9
Cc1nc(COc2ccccc2Cl)sc1-c1ccnc(N)n1	·	23.1	-5.0	-1.4	16.6	54.7*
O=C(N/N=C/c1ccc(-c2ccccc2C(=O)O)o1)c1cccs1	2.0	12.1	79.3*	13.6	16.1	-0.1
COc1ccc(C(CC(=O)c2ccc(C)cc2)C(C#N)C#N)cc1OC (stereo not drawn)	-1.0	4.4	-18.7	11.3	-23.6	-21.1
O=C1C(Cl)=C(N2CCCCC2)C(=O)C(Cl)=C1c1cnc(N2CCCCC2)s1	62.0*	-4.3	108.6*	37.2*[fluorescence artefact?]	27.3	64.6*
CC(OC(=O)c1ccc2c(c1)C(=O)N(Cc1ccncc1)C2=O)C(=O)Nc1cccc(Cl)c1Cl (stereo not drawn)	-6.0	7.6	1.2	8.9	38.6	64.2*
O=C(CSc1nnc(NC2CCCCC2)s1)Nc1ccc2c(c1)C(=O)c1ccccc1C2=O	5.0	-1.1	47.0	-0.9	-18.3	-12.5
COc1ccc(CCN(C)C(=O)C2CCN(Cc3ccc(C)cc3)CC2)cc1OC	0.0	21.9	17.0	1.1	0.2	17.0
CCCC1=NN2C(=N)/C(=C\c3cc(C)n(Cc4ccccc4)c3C)C(=O)N=C2S1	·	-6.5	-0.8	-0.2	-3.2	-16.0
COc1ccc(N(CC(=O)NCc2ccccc2)C(=O)CCC(=O)Nc2cc(C)ccn2)c(OC)c1	·	11.1	26.0	88.2*	0.3	-67.4
CCOC(=O)c1c(C)[nH]c(C(=O)COC(=O)c2ccc(O)cc2O)c1C	·	-6.1	1.1	-6.8	11.2	-1.2
COc1ccc(-c2csc(NC(=S)NC(=O)c3cccs3)n2)cc1OC	0.0	36.8	82.0*	11.1	-12.7	-87.2
COc1ccc(NC(=O)CC2S/C(=N\c3nccs3)N(C)C2=O)cc1 (stereo not drawn)	1.0	20.1	3.1	-1.7	-6.6	-13.4
SMILES	Bim-Mcl-1	Hck Nef HTS	Mcl1 Noxa PPI	eIF4E 4G PPI	14-3-3 Bad PPI	Mcl1 Bid PPI
CN1CCc2c(OCC(=O)N3N=C(c4cccs4)CC3c3ccc(F)cc3)cccc2C1=O (stereo not drawn)	-4.0	1.5	9.9	0.6	-2.4	53.9*
CCOc1ccc2noc3c2c1C(=O)c1ccccc1-3	0.0	7.4	42.9	-9.0	10.8	-6.5
Cc1ccc(C(=O)NC(=O)OCCn2c(C)cnc2[N+](=O)[O-])cc1	0.0	19.3	7.6	1.0	74.0*	4.7
Cc1nc(NC(=O)CC(C)C)sc1-c1csc(Nc2ccc(Cl)cc2)n1	64.0*	-0.5	43.7	-6.0	19.1	4.1
Cn1nc(C(C)(C)C)cc1NC(=O)Nc1cc(Cl)cc(Cl)c1	·	0.6	1.3	4.5	-4.3	6.9
Cc1ccc(C)c(NC2=C(Cl)C(=O)OC2OC(=O)c2ccco2)c1 (stereo not drawn)	-2.0	0.4	56.8*	-7.2	-7.2	3.2
CCCc1c(C)nn(-c2ncccc2[N+](=O)[O-])c1C	0.0	-1.0	1.9	-2.8	-12.7	-27.5
O=C(COC(=O)/C=C/c1ccccc1)NCc1ccccc1Cl	2.0	35.8	-2.5	-3.1	-5.7	-7.8
CCc1ccc(C(=O)/C=C/NCc2ccc(F)cc2)cc1	-10.0	1.8	13.3	0.2	-1.0	53.3*
O=C(CN1CCc2ccccc21)NN1CC(=O)N(c2ccc(Cl)cc2)CC1=O	·	-2.6	-3.3	1.1	-4.2	-45.2
COC(=O)c1ccc(Oc2nc(NC(C)C)nc(NC(C)C)n2)cc1	·	24.5	16.1	97.2*	4.4	-20.2
CCN(CC)Cc1c(O)c(Cl)cc2c3c(c(=O)oc12)CCCC3	-3.0	112.6*	6.4	11.2	-5.8	-24.4
CC(=O)Nc1sc(N/N=C\c2ccccc2Cl)nc1-c1cccs1	-2.0	10.7	61.1*	3.7	12.3	7.4
CC1=C(C(N)=O)C(c2ccc(Cl)cc2)NC(=O)N1 (stereo not drawn)	-3.0	1.4	5.4	3.6	-10.2	-13.8
c1ccc(Cn2nnnc2C(c2cccs2)N2CCSCC2)cc1 (stereo not drawn)	-8.0	0.0	7.5	-4.4	12.7	-13.2
CCOC(=O)C1=C(N)n2c(s/c(=C\c3ccncc3)c2=O)=C(C(=O)OCC)C1c1ccncc1 (stereo not drawn)	0.0	25.9	19.4	7.4	34.6	30.8
COc1ccc(CCNS(=O)(=O)c2ccc3c(c2)CCN3C(=O)CCC(=O)O)cc1OC	0.0	-3.2	-3.0	1.5	2.2	-28.1
COc1ccc(NC(=O)CSc2nc3ccccc3c(=O)n2CCCN2CCC(C)CC2)c(OC)c1	-2.0	0.1	6.3	0.7	-10.1	-22.6
CC(C)Oc1ccc2c(=O)c(-c3ccccc3)coc2c1	-3.0	-3.2	44.4	-0.9	-8.6	64.0*!
Cc1ccc(S(=O)(=O)N2CCCCC2)cc1NC(=O)COC(=O)C1=COCCO1	-2.0	16.1	-3.3	-0.5	-14.6	-6.1
S=c1[nH]nc(-c2ccco2)n1/N=C/c1cccs1	0.0	1.1	21.2	8.2	-7.3	-24.1
